Screening results (PubChem BioAssay)
Only some compounds are listed: those with a hit (about 0.72% of all), similar ones and a draw of the others.
Neddyl block = cullin neddylation inhibition; TR-FRET cullin neddylation, biochemical; calls only at 25 µM; actives 0.58% (n = 360,000); in the data active = inhibition above about 36%
PKA-R2B act = activators of human PKA-R2B complex | AID 504700 | actives 0.079% (n = 340,000) | PKA-R2B holoenzyme dissociation, Cy5-IP20 fluorescence polarization; R2B truncated from residue 108, S112A mutant; 0% DMSO only, 100% 113 µM cGMP | P22694+P31323 | activation, % at 11.4 µM;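 active = activation above a cutoff set at the mean over all compounds plus 3 SD, cut at about 18% in these data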;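 note: higher means more holoenzyme dissociation and a rise in polarization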
Target sequence (P31323 whole entry, looked up, other chains not shown, the tested form may be a part): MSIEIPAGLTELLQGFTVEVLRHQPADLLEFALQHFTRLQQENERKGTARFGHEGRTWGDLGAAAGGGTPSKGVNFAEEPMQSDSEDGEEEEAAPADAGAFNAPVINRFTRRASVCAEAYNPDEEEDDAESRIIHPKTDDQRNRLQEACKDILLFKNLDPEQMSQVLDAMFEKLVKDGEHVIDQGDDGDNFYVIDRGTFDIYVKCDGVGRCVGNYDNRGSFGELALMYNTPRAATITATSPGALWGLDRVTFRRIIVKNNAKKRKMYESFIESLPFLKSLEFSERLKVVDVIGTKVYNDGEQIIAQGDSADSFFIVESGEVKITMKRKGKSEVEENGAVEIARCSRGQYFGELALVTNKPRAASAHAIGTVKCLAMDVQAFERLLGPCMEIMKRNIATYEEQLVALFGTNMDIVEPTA
PKA-R1A activ = activates the PKA-R1A holoenzyme complex; actives 0.083% (n = 340,000); P00514+P68181; PKA-R1A dissociation, Cy5-IP20 fluorescence polarization; scaled: DMSO 0%, 113 µM cGMP 100%; activation, % at 11.4 µM;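 active = percent activation above the mean of all tested compounds plus 3 SD, cut at about 19% in these data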;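 note: higher means more PKAc released from R1A so a rise in polarization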
PolyA inh = blocks polyadenylation in yeast reporter cells | S. cerevisiae SKY197-pL101 polyadenylation reporter, beta-gal luminescence; efflux-impaired pdr1/pdr3 knockout yeast; score 100 = 6 SD above DMSO | activity score, % at 12 µM | actives 0.02% (n = 300,000) | AID 1875;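 active = lowest replicate activity score at least 50, where 100 means six control SD above control mean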;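 note: yeast exposed to compound for 9 h at 30 °C; higher score means more reporter readthrough which indicates perturbed polyadenylation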
Neddyl inh conf = cullin neddylation inhibition, confirmation; shares compounds with Neddyl block; AID 652217; TR-FRET cullin neddylation biochemical assay; calls only at 25 µM; actives 13% (n = 1,800); in the data active = inhibition above about 40%;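 note: neddylation substrate is the cullin 1 ring ligase complex with SKP2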
The depositor's hits bear a star.

`CCN(CC)CCN(C(=O)c1ccc2c(c1)OCCO2)c1nc2cc3c(cc2s1)OCO3` gave Neddyl block inactive, PKA-R2B act 7, PKA-R1A activ 2 and PolyA inh -12.
For CC(=O)Oc1ccc(-c2ccc(C(=O)OCC(=O)N(C)CC(=O)Nc3ccccc3Cl)cc2)cc1 the results were Neddyl block active, PKA-R2B act -8, PKA-R1A activ -1, PolyA inh 7 and Neddyl inh conf inactive.
O=C(Cc1ccc(NC2=NC3CS(=O)(=O)CC3S2)cc1)NCc1ccc(Cl)cc1 (stereo not given) was read as Neddyl block inactive, PKA-R2B act -2, PKA-R1A activ 7 and PolyA inh -5.
For Nc1c(C(=O)Nc2ccccc2)c2nc3ccccc3nc2n1CCCN1CCOCC1 the results were Neddyl block active, PKA-R2B act -9, PKA-R1A activ -14, PolyA inh -5 and Neddyl inh conf active.
NC(=O)/C(=C\c1ccco1)NC(=O)c1ccco1 was read as Neddyl block inactive, PKA-R2B act -6 and PKA-R1A activ 3.
For O=C(Cc1ccc(Cl)cc1)Nc1ccc2c(c1)C(=O)NC2=O the results were Neddyl block active, PKA-R2B act -7, PKA-R1A activ -3 and PolyA inh -9.
For CCCNC(=O)c1oc2ccc3c(c2c1C)C=CC(C)(C)O3 the results were Neddyl block active, PKA-R2B act 2, PKA-R1A activ -11, PolyA inh -15 and Neddyl inh conf inactive.
For Cc1ccc(C(=O)Nc2scc(-c3ccccc3)c2C(=O)O)cc1 the results were Neddyl block active, PKA-R2B act 3, PKA-R1A activ 1 and PolyA inh 6.
Cc1ccc(Cl)cc1N1CCN(C(=O)c2cc3c(=O)[nH]c4ccccc4c3n2C)CC1 was read as Neddyl block inactive, PKA-R2B act 3, PKA-R1A activ 10 and PolyA inh 3.
O=C(NCc1ccco1)Nc1ccc2nsnc2c1 was read as Neddyl block active, PKA-R2B act 0, PKA-R1A activ 10 and PolyA inh -4.
Screening CN1Cc2c(N3CCOCC3)nc3sc(C#N)c(N)c3c2CC1(C)C returned PKA-R2B act 6, PKA-R1A activ 16 and PolyA inh 8.
Screening Cc1ccc2nc(-c3ccccc3)cn2c1 returned Neddyl block active, PKA-R2B act 1, PKA-R1A activ -4 and PolyA inh -19.
For O=c1oc2ccc(Br)cc2cc1-c1nc2ccccc2o1 the results were Neddyl block inactive, PKA-R2B act 1, PKA-R1A activ 0 and PolyA inh -18.
For CC1CC(C)CN(CCCNC(=O)c2cc3c(=O)[nH]c4ccccc4c3n2C)C1 (stereo not given) the results were Neddyl block active, PKA-R2B act -9, PKA-R1A activ 8, PolyA inh -4 and Neddyl inh conf inactive.
`CC1C(=O)N(Cc2cn(CCC3OCCO3)nn2)CCS(=O)(=O)N1Cc1ccc(-c2ccncc2)cc1` (stereo not given) gave Neddyl block inactive, PKA-R2B act -6 and PKA-R1A activ 2.
COc1ccc(Cl)cc1NC(=O)c1nnn(CC(=O)Nc2ccc(C)c(C)c2)c1N was read as Neddyl block active, PKA-R2B act -8, PKA-R1A activ 11, PolyA inh -2 and Neddyl inh conf inactive.
N#Cc1nc(-c2ccc(F)cc2)oc1N1CCN(C(=O)c2ccco2)CC1 was read as Neddyl block inactive, PKA-R2B act -6, PKA-R1A activ -2 and PolyA inh -8.
Cc1cccn2c(/C=N/OCc3cccc(F)c3)c(-c3ccc(Cl)cc3)nc12 was read as Neddyl block active, PKA-R2B act 4, PKA-R1A activ 2, PolyA inh -20 and Neddyl inh conf inactive.
CCc1noc(C)c1C(=O)N1CCN(S(=O)(=O)c2cccs2)CC1 was read as Neddyl block inactive, PKA-R2B act 7, PKA-R1A activ -1 and PolyA inh -3.
`N#CC12C(N)=NC3(OCCO3)C1(C#N)C1=C(CCC1)NC2c1ccccc1` (stereo not given) gave Neddyl block inactive, PKA-R2B act -7, PKA-R1A activ -15 and PolyA inh -21.
For O=c1[nH]c2ccccc2c2cn(-c3ccccc3)nc12 the results were Neddyl block active, PKA-R2B act 2, PKA-R1A activ -5, PolyA inh -4 and Neddyl inh conf inactive.
`O=C(Nc1cc(C(=O)Nc2ccccc2C(=O)O)cc(C(=O)Nc2ccccc2C(=O)O)c1)c1ccccc1` gave Neddyl block active, PKA-R2B act 2, PKA-R1A activ -4, PolyA inh 7 and Neddyl inh conf inactive.
Screening CN1CCc2c1nc1ccccc1c2NC(=O)CN1CCCC1 returned Neddyl block active, PKA-R2B act -2, PKA-R1A activ 3, PolyA inh -1 and Neddyl inh conf inactive.
Screening CCc1ccc(-c2csc(NC(=O)C3CC(=O)N(c4ccc5c(c4)OCCO5)C3)n2)cc1 (stereo not given) returned Neddyl block active, PKA-R2B act -6, PKA-R1A activ -8, PolyA inh 0 and Neddyl inh conf inactive.
Screening COc1ccc(NS(=O)(=O)c2cn(C)cn2)cc1 returned Neddyl block inactive, PKA-R2B act -4, PKA-R1A activ -13 and PolyA inh -1.
Screening CC=C1OC(n2cnc3c(N)ncnc32)C(O)C1O (stereo not given) returned Neddyl block active and Neddyl inh conf inactive.
Screening CC1(C)Cc2c(c(-c3ccco3)nc3sc4c(NCCN5CCOCC5)ncnc4c23)CO1 returned Neddyl block active, PKA-R2B act -1, PKA-R1A activ 3, PolyA inh 19 and Neddyl inh conf inactive.
O=C(O)/C=C/C(=O)Nc1ccc2nccnc2c1 was read as Neddyl block active, PKA-R2B act -3, PKA-R1A activ -3 and Neddyl inh conf inactive.
For CCc1ccc(NC(=S)N2CCCCCCC2)cc1 the results were Neddyl block inactive, PKA-R2B act 4, PKA-R1A activ -3 and PolyA inh 6.
`CCN(CC)C(=S)SCC(=O)Nc1ncc2c(n1)CCCC2=O` gave Neddyl block inactive, PKA-R2B act 1, PKA-R1A activ 1 and PolyA inh -9.
`CNC(=S)N1CCN(c2c(F)cc3c(=O)c(C(=O)O)cn(C4CC4)c3c2OC)CC1C` (stereo not given) gave PKA-R2B act 3, PKA-R1A activ -14 and PolyA inh -8.
For COc1cccc(CNC(=O)CCC2CCCN(C(=O)CCn3cncn3)C2)c1 (stereo not given) the results were Neddyl block inactive, PKA-R2B act 13, PKA-R1A activ -7 and PolyA inh 20.
Screening CCCc1cc(-n2cnc3ccccc32)n2c(nc3ccccc32)c1C#N returned Neddyl block active, PKA-R2B act -3, PKA-R1A activ -4, PolyA inh 16 and Neddyl inh conf inactive.
